The assay has as its target Shiga toxin 2 (Escherichia coli O157:H7) (UniProt P09385+P09386). In words: E. coli 0.157:H7 Shiga Toxin SOP - stx2 screening assay. Format: functional. Further details: scale not given: direction of the effect not stated beside the values. The following applies: 30 µM.
For the compound `CN(C)[C@H]1CCCCN(C(=O)CCc2csc(N)n2)C1`, the Percent Effect amounted to 3.47%. Regarding `N#CC1(C(=O)N2CCN(Cc3ccon3)CC2)CCC1`, the Percent Effect was 3.73%. Next, `O=C(NCCn1ccnc1)N1CCCC1c1ccsc1` (stereo not given): -9.24%; `CC(c1ccc(Cl)cc1)N1CCN(CCS(C)(=O)=O)CC1` (stereo not given): 1.09%; `O=C(NCC(Cc1cccc(F)c1)N1CCCC1=O)c1cnccn1` (stereo not given): -15.9%.

On to `CCc1ccc(C2CCCCCN2Cc2nc(CCOC)no2)o1` (stereo not given), for which the Percent Effect was -30.6%. Next, `Cn1cnnc1CNC(=O)Nc1cc(C(F)(F)F)c[nH]c1=O`: 27.2%; `CCc1cccc(N2CCC(NC(=O)c3ccc(=O)[nH]n3)CC2)c1`: -1.12%.

Consider `CCc1nc(CN2CCCC(NCc3nnc(C4CC4)o3)C2)no1` (stereo not given), for which the Percent Effect was found to be 17.9%.

Consider `Cc1cc(CNC(=O)C2CCCCN2C(=O)OC(C)(C)C)no1` (stereo not given), for which the Percent Effect was 10.5%. Next, `CCn1ccnc1CN1CCC(CNC(=O)c2ccc(C)nc2)C1` (stereo not given): -34.1%; `Cc1cccc(N2CCC(NC(=O)CCCc3cccs3)CC2)n1`: -2%.

In the case of `CN(Cc1ccccc1F)C(=O)CS(=O)(=O)Cc1ccc(Cl)c(Cl)c1`, the Percent Effect was 37%. `Cc1ncsc1CN1C[C@H](C(=O)N2CCCO2)[C@@H]2CCO[C@@H]2C1`: the Percent Effect is -4.78%. `CC(C)c1nnc2n1CCN(C(=O)CN1CCc3sccc3C1)C2`: the Percent Effect was -16.2%. Next, `Cc1ccccc1Oc1ncccc1CNS(C)(=O)=O`: -11.9%; `CC(C)c1cc(NC(=O)CN2CCC(N3CCNC3=O)CC2)on1`: -28.7%; `CCOC(CC)C(=O)NCCC(=O)N1CCN(c2ccccn2)CC1` (stereo not given): -11.4%. Next, `Cc1cnn(CC2CN(CC(=O)Nc3nnc(C)s3)CCO2)c1` (stereo not given): 7.65%; `Cc1cnn(CC2CCCCN2Cc2cc(C)on2)c1` (stereo not given): -7.45%.

`Cc1nc(COC[C@@H]2CC[C@H]3[C@H](CCN3S(C)(=O)=O)O2)cs1`: the Percent Effect came to 1.49%.

In the case of `O=S1(=O)N=C(SCc2ccc(Cl)cc2)Nc2ccc(F)cc21`, the Percent Effect was -5.93%. Next, `O=C([C@H]1CCCO1)N1CCc2ncnc(NC3CC3)c2CC1`: -32%; `Cc1cnn(CC2CCCN2CC(=O)N(C)CCC#N)c1` (stereo not given): -11.9%.

On to `COc1ccccc1C(O)CNC(=O)NCc1cccnc1OC` (stereo not given), for which the Percent Effect turned out to be 9.52%. Next, `CC[C@@]1(O)CCN(C(=O)c2ccsc2)C[C@H]1O`: -16.9%; `NC(=O)COc1ccc(CNCc2ccc(F)c(F)c2)cc1`: -31.1%. Turning to `CN(C)CC(=O)N1CCCC2(CCC(=O)N(CCc3c[nH]cn3)C2)C1` (stereo not given), the Percent Effect was -43.1%.

`Cc1ccc(CCC(=O)N2CCCC(n3cncn3)C2)c(C)c1` (stereo not given): the Percent Effect turned out to be 10.1%. Next, `Cc1nc2ccccc2c(=O)n1CCC(=O)N1CCSCC1`: 7.96%.

Turning to `c1ccc(-n2nnnc2CN2CCCC(Cn3cncn3)C2)cc1` (stereo not given), the Percent Effect was 6.15%. With `COc1cccc(CCC(=O)N2CCCCC2Cn2cccn2)c1` (stereo not given), the Percent Effect was found to be 22.5%.

`Cn1cc(C2CCCN2C(=O)CCCOCc2ccccc2)cn1` (stereo not given): the Percent Effect was -16.1%. Next, `COc1ccc(C(=O)NCCc2nnc3ccccn23)c(OC)c1`: -5.45%; `Cn1ccc(C(=O)NC2CCN(c3ncccn3)CC2)cc1=O`: 24.2%; `CC(C(=O)N1CCCC1)N1CCC(c2nccn2CC2CCC2)CC1` (stereo not given): -1.48%. On to `Cc1[nH]ncc1C(=O)N1CCCC(c2cc(C(F)(F)F)[nH]n2)C1` (stereo not given), for which the Percent Effect worked out at 24.8%. Next, `Cc1nc(C2CCCN(C(=O)Cn3ccccc3=O)C2)no1` (stereo not given): 25.3%.

For the compound `Cc1ccc2c(n1)N(CCn1cccn1)CCN(C(=O)NC1CC1)C2`, the Percent Effect turned out to be 6.77%. Next, `Cc1[nH]ncc1C(=O)N1CCN(CC(O)C(C)(C)C)CC1` (stereo not given): 0.313%.

Values taken from ChEMBL document CHEMBL3988442, “University of Dundee, Small-Polar-MMV Screening Library” (2021).
